# According to PubChem BioAssay (NCI):
# Where “and” joins values, the source holds several entries; their conditions need not be identical. Equal values may be shown once. The panel holds about 79,000 compounds, 15% with a hit somewhere; the sample as a whole holds those more often. Some structures have more than one record in an assay (separate samples or runs), and their calls can disagree. Calls of active or inactive are those of the source. Cut-off read from the data, not from the text of the source: active = growth inhibition above about 70%; inactive = the rest.
# Legend:
# [1] = NCI Yeast Anticancer Drug Screen. Data for the rad50 strain (AID 155);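 note: 0% = growth of vehicle-only cultures of the same strain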; conditions: S. cerevisiae rad50 strain growth inhibition, stronger effect = higher value
# How it was run: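 Compounds were tested on a yeast strain with an engineered DNA damage repair alteration; the reported value is growth inhibition normalised to vehicle treatment.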
# [2] = NCI Yeast Anticancer Drug Screen. Data for the mec2-1 strain (AID 157); conditions: S. cerevisiae mec2-1 strain, stronger effect = higher value
# How it was run: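 Readout is yeast growth inhibition, normalised to vehicle-treated controls, in the mec2-1 strain exposed to compound.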
# [3] = NCI Yeast Anticancer Drug Screen. Data for the sgs1 mgt1 strain (AID 161);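 note: 0% = growth of cultures given vehicle only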; conditions: S. cerevisiae sgs1 mgt1 strain, stronger effect = higher value
# How it was run: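 Growth of a repair-deficient yeast mutant was monitored after compound treatment and expressed as inhibition relative to vehicle-treated cultures.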
# [4] = NCI Yeast Anticancer Drug Screen. Data for the cln2 rad14 strain (AID 165);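 note: 0% = growth equal to vehicle treated cultures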; conditions: S. cerevisiae cln2 rad14 strain, stronger effect = higher value
# How it was run: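 Relative to vehicle controls, growth inhibition of compound-treated cln2 rad14 yeast was recorded.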
# [5] = NCI Yeast Anticancer Drug Screen. Data for the mlh1 rad18 strain (AID 175); conditions: S. cerevisiae mlh1 rad18 strain growth inhibition, stronger effect = higher value
# How it was run: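 Test agents were incubated with a yeast strain of defined genotype (DNA damage repair defect). Inhibition of growth was derived by comparison with vehicle-exposed cultures.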
# [6] = NCI Yeast Anticancer Drug Screen. Data for the bub3 strain (AID 167); conditions: S. cerevisiae bub3 mutant strain, stronger effect = higher value
# How it was run: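 Growth of a checkpoint-deficient yeast mutant is measured after compound exposure. Values represent inhibition relative to vehicle.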
# [7] = at 5.0 µM (retest, dose inferred, filed as 0.5)
# [8] = at 50.0 µM (retest, dose inferred, filed as 5.0)
Structure (SMILES),"growth inhibition [1, 7]","growth inhibition [1, 8]",growth inhibition ([1]; at 50.0 µM),"growth inhibition [2, 7]","growth inhibition [2, 8]",growth inhibition ([2]; at 50.0 µM),"growth inhibition [3, 7]","growth inhibition [3, 8]",growth inhibition ([3]; at 50.0 µM),"growth inhibition [4, 7]","growth inhibition [4, 8]",growth inhibition ([4]; at 50.0 µM),"growth inhibition [5, 7]","growth inhibition [5, 8]",growth inhibition ([5]; at 50.0 µM),"growth inhibition [6, 7]","growth inhibition [6, 8]",growth inhibition ([6]; at 50.0 µM)
O=C(Nc1cc(-c2ccccc2)[nH]n1)c1ccccc1F,41% (inactive),59% (inactive),88.1% (active),35% (inactive),69% (inactive),86% (active),39% (inactive),83% (active),92.8% (active),30% (inactive),54% (inactive),66.5% (inactive),43% (inactive),86% (active),89.6% (active),,,
CC(=O)OC1OC(CI)C(OC(C)=O)C(OC(C)=O)C1OC(C)=O (centres undefined),1% (inactive),38% (inactive),16.1% (inactive) and 5.95% (inactive),-1% (inactive),21% (inactive),17% (inactive) and 12.6% (inactive),-3% (inactive),19% (inactive),4.55% (inactive) and -11.6% (inactive),,,,-1% (inactive),25% (inactive),24.4% (inactive) and 9.3% (inactive),-5% (inactive),69% (inactive),19.8% (inactive) and 94% (active)
CCCCCCCCCCCCCCCCBr,-1% (inactive),0% (inactive),99.5% (active),-2% (inactive),0% (inactive),99.7% (active),-2% (inactive),8% (inactive),99.3% (active),4% (inactive),1% (inactive),98.8% (active),6% (inactive),-5% (inactive),99.2% (active),,,
O=C(O)CSCc1ccc(Cl)cc1,-2% (inactive),1% (inactive),3.7% (inactive),2% (inactive),-3% (inactive),-32.9% (inactive),2% (inactive),1% (inactive),-9.3% (inactive),0% (inactive),-7% (inactive),29.3% (inactive),-1% (inactive),-3% (inactive),-6.45% (inactive),,,
COC(=O)C1=COC(C)C2C[n+]3ccc4c([nH]c5ccccc54)c3CC12 (centres undefined),23% (inactive),25% (inactive),-11.6% (inactive) and 6.35% (inactive),22% (inactive),25% (inactive),-34% (inactive) and 31.9% (inactive),17% (inactive),38% (inactive),-11.2% (inactive) and 17.6% (inactive),21% (inactive),30% (inactive),-8.3% (inactive) and -15.8% (inactive),23% (inactive),39% (inactive),-18.1% (inactive) and 43.3% (inactive),22% (inactive),35% (inactive),-31.1% (inactive) and 38.2% (inactive)
CCN(CC)CCC(=O)/C=C/c1ccccc1,31% (inactive),95% (active),99.3% (active) and 29.2% (inactive),27% (inactive),100% (active),99.6% (active) and 56.1% (inactive),60% (inactive),100% (active),99.5% (active) and 28.6% (inactive),42% (inactive),97% (active),99.3% (active) and 6.75% (inactive),32% (inactive),99% (active),99.3% (active) and 36% (inactive),58% (inactive),99% (active),99.5% (active) and 49.5% (inactive)
NNc1c2ccccc2nc2ccccc12,9% (inactive),79% (active),21.1% (inactive) and 95.8% (active),6% (inactive),43% (inactive),18.4% (inactive) and 85.8% (active),1% (inactive),47% (inactive),-10% (inactive) and 94% (active),4% (inactive),38% (inactive),-19.1% (inactive) and 92.5% (active),2% (inactive),86% (active),8.4% (inactive) and 96.8% (active),-5% (inactive),48% (inactive),-21.5% (inactive) and 93.5% (active)
